The results in this text go back to PubChem BioAssay (NCATS).

Molecules are shown by their SMILES. Inconclusive results are not listed. A number with no mark means an inactive call. Active and inactive are the calls of the source. Calls come from the whole dose curve; as a rule, active = well fitted curve in either direction with a large enough effect (not every such curve was filed as active); inconclusive = small, poorly fitted or top-dose-only effect, or another doubt; inactive = flat fitted curve, though single readings scatter.
% is set by controls: 0 for no effect and ±100 for the full control effect.

The experiment is described as follows: NFAT Signaling Pathway (AID 444). As to conditions: Jurkat NFAT-bla M1, carbachol, beta-lactamase ratio, 5 h; at 7.69 µM (top of the series) unless noted. The source says:
NCGC Assay Overview: The nuclear factor of activated T cells (NFAT) family of transcription factors has been found primarily in most immune system cells and some other non-immune cells. NFAT plays the immunomodulatory role, primarily in T-cell activation and differentiation. NFAT target genes are also involved in the regulation of apoptosis and differentiation in non-immune cell types. The NFAT sequence was engineered to the upstream of the ?-lactamase reporter gene and transfected into Jurkat cells with co-transfection of muscarinic receptor1 [provided by Invitrogen Corp]. When an extracellular stimulus, such as carbachol, binds to the GPCR M1 receptor, it stimulates a signaling cascade that activates NFAT response element and ?-lactamase expression by phosphorylating the NFAT binding protein. This cell based ?-lactamase reporter gene assay can accurately monitor any changes occurring along the NFAT pathway, and can be used for screening small molecule inhibitor or activator upon activation by carbachol EC50 concentration. A small molecular library were screened in a titration series resulting in AC50s (can be either IC50s or EC50s).
NCGC Assay Protocol Summary: The cells were prepared in RPMI 1640 medium containing 0.1% dialyzed FBS and 25 mM HEPES at 1.6 x 10^6cell/ml. The assay was performed in 1536-well plate format as follows: 5 ul of cell preparation 23 nl of compounds 1ul of carbachol (final concentration 1 uM) Briefly centrifuge the plates and incubate at 37 °C for 5 hours 1 ul of CCF4 dye mixture Incubate the plates at RT for 1 hour Read the plate in EnVision plate reader (Ex= 405nm, and Em1=460nm and Em2=530nm). The %Activity was determined from the ratio of 460nm/530nm. Data normalization and AC50 calculations were accomplished using GeneData software.
As to `NC(=O)N[C@H](CC(=O)O)C(=O)O`, the activity change, negative = inhibition is 0.469%.
Turning to `NS(=O)(=O)c1cc2c(cc1Cl)=NC(CCC(=O)O)=NS=2(=O)O`, the activity change, negative = inhibition is 7.52%.
For the compound `NS(=O)(=O)c1ccc(N=C2C(=O)Nc3ccccc32)cc1`, the activity change, negative = inhibition was 4.31%.
In the case of `O=C1c2ccccc2C(=O)N1C[C@]1(C(=O)O)NCCS1(=O)=O` it was 7.39%; in that of `c1cncc(CNc2ncn[nH]2)c1`, 15.3%.
For the compound `Cc1cc(Cl)ccc1Nc1sc(C(=O)c2cc3cc(Cl)ccc3o2)c(N)c1C#N`, the activity change, negative = inhibition is 14.9%.
Take `Cc1nc2cnc(Oc3cccc(Cl)c3)nc2n(C[C@H]2CCCO2)c1=O`: the activity change, negative = inhibition was -3.55%.
`CCOC(=O)c1cnc(N(C)C)nc1SC(=N)N`: the activity change, negative = inhibition was 11.3%.
For `N#Cc1c(NC(=O)C(F)(F)F)sc2c3c(=O)c4ccccc4c(=O)c=3oc3ccccc3c12`, the activity change, negative = inhibition was 13.7%.
Turning to `O=S(=O)(NCCNC/C=C\c1ccc(Br)cc1)c1cccc2cnccc12`, the activity change, negative = inhibition was -7.5% [at 38 µM].
For the compound `C/C(=N/NS(=O)(=O)c1ccc(C)cc1)P(=O)(O)O`, the activity change, negative = inhibition is 7.41%.
Turning to `Nc1[nH]c(=S)[nH]c(=O)c1N=Nc1c(Br)cc(S(N)(=O)=O)cc1Br`, the activity change, negative = inhibition was -0.337%.
With `Cn1c(=O)c2c(nc(C(=N)SCC(=O)O)n2C)n(C)c1=O`, the activity change, negative = inhibition is 4.58%.
`CSc1nc(C)cc(Nc2ccc(O)c(CN3CCCCC3)c2)n1`: the activity change, negative = inhibition was -16.1%.
Regarding `COc1ccc(C[N+](C)(C)N)cc1OC`, the activity change, negative = inhibition is -4.71%.
`CCO[P@]1(=O)OC[C@@H]2O[C@H](n3cnc4c(N)ncnc43)[C@H](O)[C@@H]2O1`: the activity change, negative = inhibition was 4.19%.
With `Cc1ccccc1CNc1ncnc2c1ncn2[C@@H]1O[C@@H](CO)[C@H](O)[C@@H]1O`, the activity change, negative = inhibition was 10.4% [at 38 µM].
In the case of `O=C(O)[C@H]1[C@H](C(=O)O)[C@H](C(=O)O)C[C@@H]1C(=O)O` it was 2.63%; in that of `COc1cccc2c1[C@H](CO)N1[C@H](C#N)[C@@H]3C[C@H](C(=O)O)[C@@H]([C@@H]1C2)N3C`, -126% (active); in that of `COCCn1c(=O)c(-c2cc(F)cc(F)c2)nc2cnc(Oc3ccccc3)nc21`, -3.81%.
In the case of `O=C(O)c1cccc(OCCO)c1` it was -28.1%.
With `c1cncc(CSc2ncnc3nc[nH]c23)c1`, the activity change, negative = inhibition was 19.6%.
Regarding `CCNC(=O)[C@@H]1O[C@@H](n2cnc3c(NCc4ccccc4)ncnc32)[C@@H](O)[C@H]1O`, the activity change, negative = inhibition is 17% [at 38 µM].
With `O=C1CSC(=S)N1/N=C\c1ccc(Cl)c([N+](=O)[O-])c1` the figure was 6.49%.
For the compound `CC(C)Oc1cc(O)c2c(c1)OCC=C2CCC(=O)O`, the activity change, negative = inhibition was -2.86%.
In the case of `CN1[C@@H]2CC[C@H]1CC(NC(=O)c1nn(C)c3ccccc13)C2` (stereo not given in full), the activity change, negative = inhibition is -9.68% [at 38 µM].
In the case of `O=C(c1ccncc1)N1CCC2(CCCN(c3cccc(-c4ccccc4)c3)C2)CC1`, the activity change, negative = inhibition is -6.09%.
In the case of `O=c1cc(N=Nc2ccc(O)cc2)[nH]c(=O)[nH]1` it was -4.22%; in that of `O[C@@H](C1=C/C(=C\c2ccncc2)c2ccccc21)c1ccncc1`, -26.9%.
As for `O=C(Cn1ccc(=O)[nH]c1=O)Nc1ccc(C(=O)O)c(O)c1`, the activity change, negative = inhibition is 18.3%.
As for `O=C(O)[C@H]1CCc2ccc3ccccc3c2[C@H]1c1cccc2ccccc12`, the activity change, negative = inhibition is -25.8%.
With `O=C(O)Cn1ccnc1[N+](=O)[O-]`, the activity change, negative = inhibition is -1.99%.
`O=S(=O)(O)c1cc(O)c2c(O)c(N=Nc3cccc4ccccc34)c(S(=O)(=O)O)cc2c1`: the activity change, negative = inhibition was -6.39%.
On to `NNC(=O)c1ccc[n+](CCc2ccccc2)c1`, for which the activity change, negative = inhibition was -4.8%.
Turning to `Cc1cc2sc(C)[n+](CCCOS(=O)(=O)O)c2cc1C`, the activity change, negative = inhibition is 7.47%.
Regarding `Nc1nc(SCCc2ccccc2)c2[nH]cnc2n1`, the activity change, negative = inhibition is 15.6%.
For the compound `Cn1cnc([N+](=O)[O-])c1Sc1nc(N)nc2c1ncn2[C@H]1C[C@H](O)[C@@H](CO)O1`, the activity change, negative = inhibition is -2.48%.
Regarding `O=C(O)CCC(=O)c1ccc[nH]1`, the activity change, negative = inhibition was 3.55%.
Consider `O=C(O)C/C=C\CC(=O)O`, for which the activity change, negative = inhibition was 2.57%.
Consider `CC(=O)Nc1nc(NC(C)=O)c2[nH]c(CO)nc2n1`, for which the activity change, negative = inhibition is 1.8%.
